For part of these data: Measured potencies and affinities stand elsewhere. Calls of active or inactive are those of the source.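 How the source made its calls, unless noted: active means compound raising the membrane signal above positive-control mean plus 3 SD in both repeats, and a primary screen hit; inactive means the rest.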

We go through 14 compounds from PubChem BioAssay.

Experiment [1] deals with TRPC4 beta (transient receptor potential cation channel C4), mouse. The experiment in a line: TRPC4 cation channel opening, retest – cell-based, Fluo4 calcium, HEK293 TRPC4beta/mu-opioid, duplicates, 10 µM, confirmation (AID 2426;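 active means fluorescence ratio normalized to control raised more than 50% in primary screen plus both repeat runs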;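 further: percent rise of integrated ratio over buffer wells lacking compound which define 0%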). To be noted: Fluo4 calcium fluorescence, at 10 µM; active compounds read high.
The subject of experiment [2] is transient receptor potential cation channel C4 beta (TRPC4), mouse. The experiment can be described thus: TRPC4 cation channel opening, second retest – cell-based, second round, Fluo4, HEK293 TRPC4beta/mu-opioid, 1 µM, confirmation (AID 2461;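 active means primary screen active and over 50% activation in each of two duplicate runs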;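 on activation: 0% = wells without test compound as baseline of integrated fluorescence ratio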). To be noted: Fluo4 calcium fluorescence, at 1 µM; active compounds read high.
The test system of experiment [3] is TRPC4 (transient receptor potential cation channel C4 beta), mouse. The experiment can be described thus: potentiation of DAMGO EC20 TRPC4 response – cell-based, second round, Fluo-4, HEK293 TRPC4beta/mu-opioid, 1 µM, confirmation (AID 2554;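 active means primary screen hit whose fluorescence ratio, in both repeats, exceeds the weak agonist control mean by 3 SD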). To be noted: DAMGO EC20, Fluo-4 calcium flux, at 1 µM; active compounds read high. A general note: Calcium assays in cells follow changes in intracellular calcium, usually with a dye or a luminescent sensor.

In experiment [4] the test system is TRPC4 beta (transient receptor potential cation channel C4), mouse. The experiment can be described thus: potentiation of DAMGO EC20 TRPC4 response – cell-based, Fluo-4, HEK293 TRPC4beta/mu-opioid, confirmation (AID 2555;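 active means primary screen hit whose calcium fluorescence ratio, in both repeats, exceeds the weak agonist control mean by 3 SD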). To be noted: DAMGO EC20, Fluo-4 calcium flux, at 10 µM; active compounds read high.
Experiment [5] addresses Short transient receptor potential channel 4 (Mus musculus) (UniProt Q9QUQ5). The experiment in a line: blockers of DAMGO-evoked TRPC4 calcium flux – cell-based, Fluo4, HEK293 TRPC4beta/mu-opioid, confirmation (AID 2636;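 active means calcium signal cut by more than 3 SD below the full-agonist control yet still positive, in both repeats and the earlier primary screen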). To be noted: at 10 µM; active compounds read high.
The target is the same in experiment [6]. The experiment can be described thus: blockers of DAMGO-evoked TRPC4 calcium flux – cell-based, second round, Fluo4, HEK293 TRPC4beta/mu-opioid, 1 µM, confirmation (AID 2637;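 active means calcium signal ratio cut to more than 3 SD under the fully stimulated control mean yet still positive, in both repeats and the primary screen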). To be noted: at 1 µM; active compounds read high.
Experiment [7] has the same target. The experiment can be described thus: potentiation of DAMGO-evoked TRPC4 calcium signal – cell-based, HEK293 TRPC4/mu-opioid, Fluo-4 calcium, EC20 DAMGO, dose response (AID 434941;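 active means earlier screen potentiator hit that boosts the TRPC4 ion channel at some dose, with a dose response; inactive means no potentiation, no dose response, or not a prior hit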;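 further: calcium entry triggered by an EC20 dose of DAMGO at the co-expressed mu-opioid receptor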).
The target is the same in experiment [8]. The experiment can be described thus: block of DAMGO-driven TRPC4 calcium entry – cell-based, HEK293 TRPC4/mu-opioid, Fluo-4 calcium, dose response (AID 434942;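 active means primary screen inhibitor hit that blocks the TRPC4 channel at some tested dose, yielding a dose curve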).
Experiment [9] addresses Short transient receptor potential channel 6 (Mus musculus) (UniProt Q61143). The experiment can be described thus: TRPC6 blockade by TRPC4 inhibitor hits – cell-based, HEK293, membrane potential dye, duplicate, selectivity assay for TRPC4 inhibitor project, confirmation (AID 434948;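 active means active in primary screen and both duplicates, each dropping signal beyond three positive-control SD with fluorescence still positive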). To be noted: HEK293 TRPC6, membrane potential dye fluorescence, at 10 µM; inhibition: active compounds read high, stimulated with maximal-effect acetylcholine unless noted; outcome: stimulated with maximal-effect acetylcholine unless noted.

The target is the same in experiment [10]. The experiment can be described thus: TRPC6 opening by TRPC4 activator hits – cell-based, HEK293, membrane potential dye, duplicate, selectivity assay for TRPC4 activator project, confirmation (AID 434950;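 active means membrane potential signal rise above negative control mean plus 3 SD in both duplicates, also active in the earlier TRPC4 screen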;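 on activation: 0% = buffer only wells and 100% = acetylcholine maximal-effect wells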). To be noted: HEK293 TRPC6, membrane potential fluorescence, at 10 µM; activation: active compounds read high; outcome: activation.
Experiment [11] has the same target. The experiment in a line: positive modulators of mouse TRPC6 channel – HEK293 cells, membrane potential dye, duplicate, selectivity assay for TRPC4 potentiator project, confirmation (AID 434952). The note with it: HEK293 TRPC6, membrane potential dye fluorescence, at 10 µM; maximal acetylcholine added after compound unless noted.
The target of experiment [12] is Short transient receptor potential channel 4 (Mus musculus) (UniProt Q9QUQ5). The experiment can be described thus: calcium flux activators in TRPC4/5HT1a cells, counter-screen for TRPC4 activator project, cell-based, second counter screen, HEK293 TRPC4/5HT1a, Fluo-4 (AID 434977;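 active means calcium signal rise above buffer-control mean plus 5 SD in both duplicates, and also a hit in the primary screen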;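 on activation: plate controls were assay buffer for no effect and maximal serotonin response for full effect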). The note with it: Fluo-4 calcium flux, at 10 µM; active compounds read high.
Sequence of Short transient receptor potential channel 4 (Mus musculus) (Q9QUQ5 whole entry, looked up): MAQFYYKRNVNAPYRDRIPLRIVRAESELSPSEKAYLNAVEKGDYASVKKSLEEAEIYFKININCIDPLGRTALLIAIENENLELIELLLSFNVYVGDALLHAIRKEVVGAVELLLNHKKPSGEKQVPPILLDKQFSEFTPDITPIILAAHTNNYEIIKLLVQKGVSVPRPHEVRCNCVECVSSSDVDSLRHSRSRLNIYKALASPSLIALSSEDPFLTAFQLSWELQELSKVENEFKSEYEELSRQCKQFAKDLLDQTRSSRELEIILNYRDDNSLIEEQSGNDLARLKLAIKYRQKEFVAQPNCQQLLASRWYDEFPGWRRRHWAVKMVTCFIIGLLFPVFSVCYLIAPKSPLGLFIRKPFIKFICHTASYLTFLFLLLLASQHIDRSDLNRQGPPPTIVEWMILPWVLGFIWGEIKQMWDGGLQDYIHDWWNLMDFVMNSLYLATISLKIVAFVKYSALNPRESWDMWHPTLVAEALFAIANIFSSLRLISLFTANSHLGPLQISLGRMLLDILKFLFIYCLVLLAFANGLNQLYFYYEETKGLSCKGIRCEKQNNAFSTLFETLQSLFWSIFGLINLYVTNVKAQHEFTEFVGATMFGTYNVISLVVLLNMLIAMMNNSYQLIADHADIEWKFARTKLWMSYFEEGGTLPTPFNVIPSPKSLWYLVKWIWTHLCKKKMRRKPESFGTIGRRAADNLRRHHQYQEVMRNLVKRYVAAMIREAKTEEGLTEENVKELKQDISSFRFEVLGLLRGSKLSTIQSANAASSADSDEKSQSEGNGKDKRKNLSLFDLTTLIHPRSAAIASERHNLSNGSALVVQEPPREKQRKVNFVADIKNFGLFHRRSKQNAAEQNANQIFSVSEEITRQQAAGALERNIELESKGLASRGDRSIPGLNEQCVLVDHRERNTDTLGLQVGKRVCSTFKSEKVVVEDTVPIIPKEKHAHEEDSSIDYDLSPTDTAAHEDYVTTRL
A short description of experiment [13]: serotonin-gated TRPC4 signal block – cell-based, second counter screen, HEK293 TRPC4/5HT1a, Fluo-4, counter-screen for TRPC4 inhibitor project, confirmation (AID 434978;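 active means primary screen active whose calcium signal fell more than 3 SD beyond the full-serotonin control mean in both duplicate plates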;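 further: serotonin given first at submaximal then at maximal dose after compound preincubation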). The note with it: Fluo-4 calcium flux, at 10 µM; inhibition: active compounds read high, serotonin added to trigger calcium flux unless noted; outcome: serotonin added to trigger calcium flux unless noted. For orientation: The purpose of a counterscreen is to sort out artefacts and off-target activity.

The test system of experiment [14] is TRPC4 (mouse), co-expressed with 5HT1a in HEK293. The experiment in a line: enhancement of serotonin-evoked TRPC4 response – cell-based, second counter screen, HEK293 TRPC4/5HT1a, Fluo-4, counter-screen for TRPC4 potentiator project, confirmation (AID 434979;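 active means signal rise over 3 SD above mean of control wells given weak agonist, in both repeats and first screen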). The note with it: Fluo-4 calcium flux, at 10 µM; outcome: serotonin added at its EC20 dose unless noted; potentiation: active compounds read high, serotonin added at its EC20 dose unless noted.

Experiment [15] in a line: nonspecific calcium rise without TRPC4 – cell-based, HEK293 mu-opioid receptor line, counter-screen for TRPC4 activator project, confirmation (AID 449723;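 active means hit in primary screen, with calcium signal over 5 SD above buffer well mean in both duplicates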;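 further: counter screen cells carry the mu-opioid receptor alone and lack TRPC4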). The note with it: HEK293 mu-opioid cells, Fluo-4 calcium fluorescence, at 10 µM; active compounds read high.
Experiment [16] is described as follows: nonspecific potentiation of DAMGO calcium response – cell-based, HEK293 mu-opioid receptor line, counter-screen for TRPC4 allosteric potentiator project, confirmation (AID 449724;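 active means calcium signal rise more than 3 SD above the low-dose agonist control mean, in both duplicate plates and the primary screen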;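 further: HEK293 cells carrying mu-opioid receptor only with no TRPC4 channel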). The note with it: HEK293 mu-opioid receptor cells, Fluo-4 calcium flux, at 10 µM; compound added before EC20 DAMGO stimulus unless noted.
Experiment [17] is described as follows: nonspecific flux increase, KCNQ1-free cells – parental CHO cells, counter-screen for KCNQ1 potentiator project (AID 493006;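 active means duplicate-averaged activation above buffer control mean plus 5 SD of those controls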). To be noted: parental CHO-K1 cells, FluxOR thallium flux, at 10 µM; active compounds read high.
The target in experiment [18] is Potassium voltage-gated channel subfamily KQT member 1 (Homo sapiens) (UniProt P51787). The experiment in a line: enhancement of KCNQ1 channel thallium flux – FluxOR thallium flux, CHO cells, duplicates, confirmation (AID 493007;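 active means potentiation averaged over duplicate wells exceeding buffer-only control mean by more than 3 SD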;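 further: cells depolarized by a potassium plus thallium sulfate stimulus after compound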). To be noted: KCNQ1 cell line, FluxOR thallium flux fluorescence, at 10 µM; active compounds read high, % of reference activator effect, buffer zero.
Sequence of Potassium voltage-gated channel subfamily KQT member 1 (Homo sapiens) (P51787 whole entry, looked up): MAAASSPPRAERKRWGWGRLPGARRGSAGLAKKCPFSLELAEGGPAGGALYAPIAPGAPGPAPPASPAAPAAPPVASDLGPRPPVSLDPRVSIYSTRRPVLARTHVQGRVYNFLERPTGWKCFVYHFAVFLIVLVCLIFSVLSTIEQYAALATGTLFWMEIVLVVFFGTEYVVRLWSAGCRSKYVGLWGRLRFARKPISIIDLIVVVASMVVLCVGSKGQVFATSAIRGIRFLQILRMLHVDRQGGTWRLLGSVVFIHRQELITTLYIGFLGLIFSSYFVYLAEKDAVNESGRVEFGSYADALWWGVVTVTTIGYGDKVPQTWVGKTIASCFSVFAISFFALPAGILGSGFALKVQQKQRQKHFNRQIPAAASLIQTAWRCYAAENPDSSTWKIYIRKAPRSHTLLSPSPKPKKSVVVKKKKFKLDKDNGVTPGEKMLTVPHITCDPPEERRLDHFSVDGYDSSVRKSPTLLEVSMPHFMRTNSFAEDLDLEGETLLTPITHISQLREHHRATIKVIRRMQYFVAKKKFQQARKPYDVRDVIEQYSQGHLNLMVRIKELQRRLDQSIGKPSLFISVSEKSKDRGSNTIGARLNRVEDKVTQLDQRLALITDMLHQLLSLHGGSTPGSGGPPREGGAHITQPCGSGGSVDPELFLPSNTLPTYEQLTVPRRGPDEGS

Experiment [19] concerns the target Potassium voltage-gated channel subfamily KQT member 2 (Rattus norvegicus) (UniProt O88943). The experiment in a line: KCNQ2 thallium flux enhancement – KCNQ2-CHO-K1 cells, selectivity assay for KCNQ1 potentiator project (AID 493009;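 active means mean duplicate potentiation above the buffer control mean plus 5 SD of buffer wells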;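 further: assay conditions were tuned for KCNQ1 rather than KCNQ2 modulators; signal is max minus min fluorescence divided by baseline after thallium stimulus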). The note with it: FluxOR thallium flux fluorescence, at 10 µM; active compounds read high, scaled: buffer 0, activator control 100.
Experiment [20] concerns the target Potassium voltage-gated channel subfamily KQT member 1 (Homo sapiens) (UniProt P51787). The experiment can be described thus: KCNQ1 activators by electrophysiology – IonWorks patch clamp, KCNQ1-CHO cells, orthogonal assay for KCNQ1 potentiator project, confirmation (AID 493184;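 active means current rise at least 3 SD above the untreated control mean in each of two repeat wells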). The note with it: automated patch clamp current, at 10 µM. (Patch clamp records ionic current or voltage across a cell membrane.)

Experiment [21] deals with Potassium voltage-gated channel subfamily E member 1 (Homo sapiens) + Potassium voltage-gated channel subfamily KQT member 1 (Homo sapiens) (UniProt P15382+P51787). The experiment can be described thus: KCNQ1-E1 channel activation – thallium flux, CHO-K1 KCNQ1/E1 cells, selectivity assay for KCNQ1 potentiator project, confirmation (AID 493186;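 active means mean duplicate activation above the buffer control mean plus 5 SD of those controls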). The note with it: FluxOR thallium flux, at 10 µM.
Sequence of Potassium voltage-gated channel subfamily E member 1 (Homo sapiens) + Potassium voltage-gated channel subfamily KQT member 1 (Homo sapiens) (P51787 whole entry, looked up): as the sequence (P51787 whole entry, looked up) above

Sequence of Short transient receptor potential channel 6 (Mus musculus) (Q61143 whole entry, looked up): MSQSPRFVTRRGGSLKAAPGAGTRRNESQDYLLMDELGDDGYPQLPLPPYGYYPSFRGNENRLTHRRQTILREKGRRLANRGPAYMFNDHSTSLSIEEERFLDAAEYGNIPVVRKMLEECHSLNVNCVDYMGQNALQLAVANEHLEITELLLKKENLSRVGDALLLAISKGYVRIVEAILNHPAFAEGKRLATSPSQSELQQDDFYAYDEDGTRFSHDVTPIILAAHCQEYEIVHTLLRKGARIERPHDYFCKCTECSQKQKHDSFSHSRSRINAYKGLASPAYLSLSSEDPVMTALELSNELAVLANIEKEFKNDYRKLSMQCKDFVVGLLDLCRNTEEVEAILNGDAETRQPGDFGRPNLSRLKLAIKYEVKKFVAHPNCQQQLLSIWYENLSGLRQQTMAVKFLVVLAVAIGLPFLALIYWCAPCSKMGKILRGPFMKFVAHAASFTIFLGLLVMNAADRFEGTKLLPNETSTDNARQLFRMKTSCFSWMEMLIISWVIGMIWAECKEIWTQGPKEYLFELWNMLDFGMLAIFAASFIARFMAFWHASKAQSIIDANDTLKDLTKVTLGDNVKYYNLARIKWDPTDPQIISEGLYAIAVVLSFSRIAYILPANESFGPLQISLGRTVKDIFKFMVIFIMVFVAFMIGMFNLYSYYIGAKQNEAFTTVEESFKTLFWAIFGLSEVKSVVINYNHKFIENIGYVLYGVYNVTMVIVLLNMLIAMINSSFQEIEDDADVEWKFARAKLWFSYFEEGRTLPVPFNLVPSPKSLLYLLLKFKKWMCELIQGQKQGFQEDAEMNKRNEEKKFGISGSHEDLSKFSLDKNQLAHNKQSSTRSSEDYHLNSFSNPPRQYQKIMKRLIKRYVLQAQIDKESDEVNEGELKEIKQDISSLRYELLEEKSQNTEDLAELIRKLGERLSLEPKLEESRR
Sequence of Potassium voltage-gated channel subfamily KQT member 2 (Rattus norvegicus) (O88943 whole entry, looked up): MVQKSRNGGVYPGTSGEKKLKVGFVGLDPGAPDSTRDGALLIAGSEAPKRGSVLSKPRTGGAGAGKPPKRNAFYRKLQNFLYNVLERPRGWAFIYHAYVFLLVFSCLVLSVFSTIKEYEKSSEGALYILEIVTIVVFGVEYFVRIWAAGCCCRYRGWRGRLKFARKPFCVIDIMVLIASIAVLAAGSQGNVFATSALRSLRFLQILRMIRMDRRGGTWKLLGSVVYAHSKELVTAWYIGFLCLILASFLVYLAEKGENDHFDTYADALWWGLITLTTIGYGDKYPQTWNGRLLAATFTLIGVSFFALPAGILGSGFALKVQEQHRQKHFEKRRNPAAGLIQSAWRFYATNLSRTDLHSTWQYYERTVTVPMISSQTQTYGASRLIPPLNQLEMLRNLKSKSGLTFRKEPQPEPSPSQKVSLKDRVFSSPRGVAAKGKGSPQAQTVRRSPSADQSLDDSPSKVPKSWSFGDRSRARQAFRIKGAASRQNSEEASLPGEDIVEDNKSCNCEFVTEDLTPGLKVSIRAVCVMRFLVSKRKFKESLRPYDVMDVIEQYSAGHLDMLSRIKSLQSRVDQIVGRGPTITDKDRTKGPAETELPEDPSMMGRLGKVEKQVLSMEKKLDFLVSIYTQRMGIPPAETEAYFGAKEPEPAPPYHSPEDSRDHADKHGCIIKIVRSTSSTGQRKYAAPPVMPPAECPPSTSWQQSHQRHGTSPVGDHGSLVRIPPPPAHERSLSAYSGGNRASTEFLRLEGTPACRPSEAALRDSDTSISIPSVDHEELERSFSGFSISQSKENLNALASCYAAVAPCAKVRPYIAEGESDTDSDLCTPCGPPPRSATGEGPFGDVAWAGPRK

As for `Cn1c(N2CCNCC2)nc2ccccc21`, the activation in experiment [1] is 117% (active); in experiment [2], 92% (active); in experiment [10], 31.5% (active); in experiment [12], 34.7% (active). Also, the result in [3], in [4], in experiment [5], in [6], in [7] and in experiment [8] was inactive. Also, the outcome in experiment [9], in [11], in [13], in experiment [14], in experiment [15] and in [16] was inactive.

As for `CCOP(=S)(OCC)c1ccc(N(C)C)cc1`, the outcome in [17], in [18], in experiment [19] and in [20] was inactive.

`COC(=O)C1=CCCN(C)C1`: the activation in experiment [1] was 96% (active); in experiment [10], 70% (active); in experiment [12] it was 43.8% (active); in [15], 19.7% (active). Besides, the result in experiment [2], in [3], in experiment [4], in experiment [5], in [6] and in experiment [7] was inactive. The result in experiment [8], in experiment [9], in experiment [11], in experiment [13], in [14] and in experiment [16] was inactive.

`O=C1OC(c2ccc([N+](=O)[O-])cc2)=N/C1=C/N1CC2CC(C1)c1cccc(=O)n1C2` (stereo unspecified): the activation in experiment [1] is 158% (active); in experiment [10] it was 254% (active); in experiment [12], 64.7% (active); in experiment [15], 55.4% (active). Moreover, the result in experiment [2], in [3], in experiment [4], in [5], in experiment [6] and in experiment [7] was inactive. In addition, the result in experiment [8], in experiment [9], in [11], in [13], in experiment [14] and in [16] was inactive.

Take `CN1CCN(c2ccc([N+](=O)[O-])c3cccnc23)CC1`: the activation was 85% (active) in experiment [1], 78% (active) in experiment [2] and 25.7% (active) in experiment [12]. Besides, the values for the potentiation in experiment [3], in experiment [4] and in experiment [14] were 33% (active), 26% (active) and 16.9% (active), respectively. Further, the outcome in [5], in experiment [6], in experiment [7], in experiment [8], in experiment [9] and in [10] was inactive. For the same compound, the result in [11], in experiment [13], in [15] and in experiment [16] was inactive.

Regarding `CCOC(=O)C1(c2ccccc2)CCN(CCC(=O)Nc2ccccc2OC)CC1`, the activation is 70% (active) in experiment [1] and 62% (active) in experiment [10]. The result in experiment [2], in [3], in experiment [4], in experiment [5], in experiment [6] and in [7] was inactive. Also, the outcome in experiment [8], in experiment [12] and in experiment [15] was inactive. Also, the outcome in [9], in experiment [11], in experiment [13], in experiment [14] and in experiment [16] was “inactive [setting not given]” in each case.

Consider `COc1ccccc1CC(=O)N1CCN(CCc2ccccc2)CC1`, for which the activation in experiment [1] was 79% (active); in experiment [10], 48.5% (active); in experiment [12], 13.4% (active). Further, the outcome in [2], in experiment [3], in experiment [4], in [5], in experiment [6] and in experiment [7] was inactive. In addition, the outcome in experiment [8], in experiment [9], in experiment [11], in experiment [13], in [14] and in [15] was inactive. Moreover, in experiment [16], the outcome was inactive.

Take `CN(C)C(CNC(=O)Cc1ccc(Br)cc1)c1ccccc1` (stereo unspecified): the activation in experiment [1] is 96% (active); in [2], 133% (active); in [10], 38.5% (active). For the same compound, the outcome in [3], in experiment [4], in experiment [5], in experiment [6], in experiment [7] and in experiment [8] was inactive. Also, the compound was called inactive in [9], in [11], in [12], in experiment [13], in [14] and in experiment [15]. In [16], the result was inactive.

With `COc1ccc(C2NCc3ccc4c(c3-n3cccc32)OCO4)cc1O` (stereo unspecified), the result in experiment [17], in [18], in [20] and in [21] was inactive.

For `Cc1ccccc1CC(=O)N(CCN(C)C)CC1CCCN(Cc2ccccc2F)C1` (stereo unspecified), the outcome in [17], in experiment [18], in experiment [20] and in experiment [21] was inactive.

In the case of `COc1ccccc1N(CC(=O)NC1CCCC1)C(=O)c1cnn(C(C)C)c1`, the result in experiment [17], in experiment [18], in experiment [19] and in experiment [20] was inactive.

Regarding `COc1cc(-n2c(=S)[nH]c3ccccc3c2=O)c(Cl)cc1Cl`, the outcome in [17], in experiment [18], in [19] and in [20] was inactive.

With `CCOP1(=S)Oc2cc3c(cc2C(C(=O)OC)(C(F)(F)F)O1)OCO3` (stereo unspecified), the result in [17], in experiment [18], in [19] and in experiment [20] was inactive.

As for `O=c1c(C=NCCN2CCNCC2)c(O)n(C2CCCCC2)c(=O)n1C1CCCCC1`, the outcome in experiment [17], in experiment [18], in experiment [19], in [20] and in experiment [21] was inactive.
